Potency and affinity values are given separately. Calls of active or inactive are those of the source.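 The calls were made as follows: active = growth signal falls, with fitted half-maximal dose at most ten times the top valid dose; inconclusive = flat curve with a partial drop, or a poorly fitting curve; inactive = the rest, including compounds that raise signal.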
Experiment: Candida albicans growth inhibition, agent alone, dose response, counter-screen for reversing antifungal drug resistance, CaCi-2 strain, no fluconazole, dry powder, set 4 (AID 488932)

SMILES | outcome
O=C(c1cccc(Cl)c1)N1CCN(c2ccnc3cc(Cl)ccc23)CC1 | inactive
O=C(c1ccc(Cl)cc1)N1CCN(c2nc3ccccc3o2)CC1 | inactive
O=C(c1ccc(Cl)cc1)N1CCN(c2ccnc3ccc(Cl)cc23)CC1 | inactive
O=C(c1ccc(Cl)cc1)N1CCN(c2ccccn2)CC1 | inactive
CC(C)C(=O)N1CCN(c2ccnc3cc(Cl)ccc23)CC1 | inactive
O=C(c1ccc(Cl)cc1)N1CCN(c2ccncc2)CC1 | inactive
O=C(c1cccs1)N1CCN(c2ccnc3cc(Cl)ccc23)CC1 | inactive
O=S(=O)(c1ccc(Cl)cc1)N1CCN(c2ccnc3cc(Cl)ccc23)CC1 | inactive
O=C(C1CCC1)N1CCN(c2ccnc3cc(Cl)ccc23)CC1 | inactive
O=C(c1ccc(Cl)cc1)N1CCNCC1 | inactive
O=C(c1ccc(Cl)cc1)N1CCN(c2ccnc3cc(Cl)ccc23)CC1 | inactive
O=C(C1CC1)N1CCN(c2ccnc3cc(Cl)ccc23)CC1 | inactive
Clc1ccc2c(N3CCNCC3)ccnc2c1 | inactive
O=C(c1ccc(Cl)cc1)N1CCCN(c2ccnc3cc(Cl)ccc23)CC1 | inactive
CCCCNC(=O)N1CCN(c2ccnc3cc(Cl)ccc23)CC1 | inactive
O=C(C1CCCC1)N1CCN(c2ccnc3cc(Cl)ccc23)CC1 | inactive
Cc1ccc(N2CCN(C(=O)c3ccc(Cl)cc3)CC2)nn1 | inactive
O=C(c1ccccc1)N1CCN(c2ccnc3cc(Cl)ccc23)CC1 | inactive
COc1ccc(C(=O)N2CCN(c3ccnc4cc(Cl)ccc34)CC2)cc1 | inactive
CC(C)CC(=O)N1CCN(c2ccnc3cc(Cl)ccc23)CC1 | inactive
Cc1cccc(N2CCN(C(=O)c3ccc(Cl)cc3)CC2)n1 | inactive
Cc1ccc(C(=O)N2CCN(c3ccnc4cc(Cl)ccc34)CC2)cc1 | inactive
COc1ccc(OC)c2c(C)cc(N3CCN(C(=O)c4ccc(Cl)cc4)CC3)nc12 | inactive
